From PubChem BioAssay (EPA / NIEHS)
Calls of active or inactive are those of the source. Rule for the calls: active = hit-call score of the fitted dose curve at least 0.9, where 1 is the maximum; inactive = score below 0.9.

Assay: APR_HepG2_MicrotubuleCSK_24hr: Apredica 24-hour HepG2 Assay for Microtubule CSK Stabilty (AID 2282909)
Conditions: HepG2 microtubule cytoskeleton imaging, actives raise or lower the signal
Procedure, shortened: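 Human liver HepG2, 24 h dosing, 0.39–200 uM ×10 conc, dup, 0.5% DMSO. 3.7% formaldehyde fix, 0.5% Triton perm, anti-alpha-tubulin (1:200)/Cy5 secondary + Hoechst. HCS imaging, 6 fields/well; gain/loss fit vs DMSO.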

| SMILES | outcome | AC50 |
| --- | --- | --- |
| CC#C[C@]1(O)CC[C@H]2[C@@H]3CCC4=CC(=O)CCC4=C3[C@@H](c3ccc(N(C)C)cc3)C[C@@]21C | inactive | – |
| CCOC(=O)CC(O)(CC(=O)OCC)C(=O)OCC | inactive | – |
| CCCCCCCC(=O)O | inactive | – |
| CC[C@H](c1ccc(O)cc1)[C@@H](CC)c1ccc(O)cc1 | inactive | – |
| O=c1c(-c2ccc(O)cc2)coc2cc(O)ccc12 | inactive | – |
| CCCCC(CC)COC(=O)CCCCC(=O)OCC(CC)CCCC (stereo not given) | inactive | – |
| CC(C)(C)c1cccc(C(C)(C)C)c1O | inactive | – |
| CCCOc1sc(C(=O)N2CCC(c3cc(CN)ccc3F)CC2)c(C)c1Br | – | 15.6 µM (active) |
| NC(=O)N(O)[C@@H]1C=C[C@H](Oc2cccc(Oc3ccc(F)cc3)c2)C1 | – | 93 µM (active) |
| NC(=O)N1C(=O)C(C(=O)c2cc(Cl)cs2)c2cc(F)c(Cl)cc21 (stereo not given) | – | 75.3 µM (active) |
| Cc1cc(C)c(O)c(C)c1 | inactive | – |
| Nc1cccc2c(N)cccc12 | inactive | – |
| COCC(C)O (stereo not given) | inactive | – |
| c1ccc2c(c1)ccc1ccccc12 | inactive | – |
| CCCCC[C@H](O)CC(=O)CCc1ccc(O)c(OC)c1 | inactive | – |
| CC(C)CCCCCCOC(=O)CCCCC(=O)OCCCCCCC(C)C | inactive | – |
| O=C(/C=C/c1ccc(O)cc1)CC(=O)/C=C/c1ccc(O)cc1 | inactive | – |
| OCCC(F)(F)C(F)(F)C(F)(F)C(F)(F)C(F)(F)C(F)(F)C(F)(F)C(F)(F)F | – | 23.1 µM (active) |
| C#C[C@]1(O)CC[C@H]2[C@@H]3CCC4=CC(=O)CC[C@@H]4[C@H]3CC[C@@]21C | inactive | – |
| CCc1nn(C2CCCCC2)c2cc(C3(C#N)CCC(C(=O)O)CC3)ccc12 (stereo not given) | inactive | – |
